Measured values published in the supplement of paper PMC10037445.
The full ranking holds about 2,900 compounds; the median of “NF-kB SEAP reporter activity, fold change vs agonist alone” is about 0.99, and the highest 2% start at about 2.6. Many of the other results were omitted from the sample, so the highest values are more common in it than they were.

Columns and labels:
RAW-Dual [1] = assay: NF-kB SEAP reporter activity, fold change vs agonist alone; higher = enhanced NF-kB activity
Method in brief: (§1)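 Reporter activity is given as fold change relative to agonist-alone wells. To measure it, 50 nL of library stock was pin-tooled onto RAW-Dual macrophages (50,000 cells/well, DMEM, 384-well plates), a PRR agonist followed 1 h later, and cells stayed at 37 °C, 5% CO2. Twenty hours on, supernatant was assayed for IRF (QuantiLuc luminescence) and NF-κB (QuantiBlue, 620 nm absorbance), and wells under 70% of agonist-control IncuCyte confluency in both mask sets were marked cytotoxic.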

RAW-Dual [2] = assay: NF-kB SEAP reporter activity, fold change vs agonist alone; cytotoxicity flag (confluency mask): not cytotoxic; higher = enhanced NF-kB activity
Method in brief: as §1

RAW-Dual [3] = assay: NF-kB SEAP reporter activity, fold change vs agonist alone; cytotoxicity flag (confluency mask): cytotoxic (confluency <70% of control); higher = enhanced NF-kB activity
Method in brief: as §1

[4] = library stock concentration (final ~1000-fold dilution): 10 mM, cytotoxicity flag (confluency mask): not cytotoxic, agonist: Imiquimod (TLR7) […]
[5] = library stock concentration (final ~1000-fold dilution): 10 mM, cytotoxicity flag (confluency mask): not cytotoxic, agonist: MPLA (TLR4) […]
[6] = agonist: ODN 1826 (TLR9) 0.5 ug/mL
[7] = agonist: Pam2CSK4 (TLR2/6) 0.1 ug/mL
[8] = agonist: Pam3CSK4 (TLR2/1) 0.1 ug/mL
[9] = library stock concentration (final ~1000-fold dilution): 10 mM, cytotoxicity flag (confluency mask): cytotoxic (confluency <70% of control), agonist: Imiquimod (TLR7) […]
[10] = library stock concentration (final ~1000-fold dilution): 10 mM, cytotoxicity flag (confluency mask): cytotoxic (confluency <70% of control), agonist: MPLA (TLR4) […]

Compound: Cc1nnc(C(C)C)n1C1CC2CCC(C1)N2CCC(NC(=O)C1CCC(F)(F)CC1)c1ccccc1 (centres undefined)
- NF-kB SEAP reporter activity (RAW-Dual [1]; [4]): 0.968
- NF-kB SEAP reporter activity (RAW-Dual [1]; [5]): 1

Compound: Cc1nnc(C(C)C)n1C1CC2CCC(C1)N2CCC(NC(=O)C1CCC(F)(F)CC1)c1ccccc1 (centres undefined) (library stock concentration (final ~1000-fold dilution): 10 mM)
- NF-kB SEAP reporter activity (RAW-Dual [2]; agonist: LPS (TLR4) 0.1 ug/mL): 0.973
- NF-kB SEAP reporter activity (RAW-Dual [2]; [6]): 1.04
- NF-kB SEAP reporter activity (RAW-Dual [2]; [7]): 1.06
- NF-kB SEAP reporter activity (RAW-Dual [2]; [8]): 1.11

Compound: O=C(/C=C/c1ccccc1)NC(NC(=S)Nc1cccc2cccnc12)C(Cl)(Cl)Cl (centres undefined) (library stock concentration (final ~1000-fold dilution): 10 mM)
- NF-kB SEAP reporter activity (RAW-Dual [2]; agonist: LPS (TLR4) 0.1 ug/mL): 0.779
- NF-kB SEAP reporter activity (RAW-Dual [2]; [6]): 0.429
- NF-kB SEAP reporter activity (RAW-Dual [2]; [7]): 0.288
- NF-kB SEAP reporter activity (RAW-Dual [2]; [8]): 0.388

Compound: O=C(/C=C/c1ccccc1)NC(NC(=S)Nc1cccc2cccnc12)C(Cl)(Cl)Cl (centres undefined)
- NF-kB SEAP reporter activity (RAW-Dual [1]; [4]): 0.628
- NF-kB SEAP reporter activity (RAW-Dual [1]; [5]): 0.833

Compound: O=C(NC(NC(=S)Nc1ccc(F)c([N+](=O)[O-])c1)C(Cl)(Cl)Cl)C(c1ccccc1)c1ccccc1 (centres undefined)
- NF-kB SEAP reporter activity (RAW-Dual [1]; [9]): 0.707
- NF-kB SEAP reporter activity (RAW-Dual [1]; [10]): 0.521

Compound: O=C(/C=C/c1ccccc1)NC(NC(=S)Nc1ccc(Cl)cc1)C(Cl)(Cl)Cl (centres undefined) (library stock concentration (final ~1000-fold dilution): 10 mM)
- NF-kB SEAP reporter activity (RAW-Dual [3]; agonist: LPS (TLR4) 0.1 ug/mL): 2.64
- NF-kB SEAP reporter activity (RAW-Dual [3]; [6]): 1.22
- NF-kB SEAP reporter activity (RAW-Dual [3]; [7]): 0.494
- NF-kB SEAP reporter activity (RAW-Dual [3]; [8]): 0.809

Compound: O=C(NC(NC(=S)Nc1ccc(F)c([N+](=O)[O-])c1)C(Cl)(Cl)Cl)C(c1ccccc1)c1ccccc1 (centres undefined) (library stock concentration (final ~1000-fold dilution): 10 mM)
- NF-kB SEAP reporter activity (RAW-Dual [3]; agonist: LPS (TLR4) 0.1 ug/mL): 0.182
- NF-kB SEAP reporter activity (RAW-Dual [3]; [6]): 0.493
- NF-kB SEAP reporter activity (RAW-Dual [3]; [7]): 0.146
- NF-kB SEAP reporter activity (RAW-Dual [3]; [8]): 0.135

Compound: O=C(/C=C/c1ccccc1)NC(NC(=S)Nc1ccc(Cl)cc1)C(Cl)(Cl)Cl (centres undefined)
- NF-kB SEAP reporter activity (RAW-Dual [1]; [9]): 1.03
- NF-kB SEAP reporter activity (RAW-Dual [1]; [10]): 2.18

Compound: Cc1cc2c(C(=O)NCC(C)c3ccccc3)c(O)c(O)cc2c(O)c1-c1c(C)cc2c(C(=O)NCC(C)c3ccccc3)c(O)c(O)cc2c1O (centres undefined) (library stock concentration (final ~1000-fold dilution): 10 mM)
- NF-kB SEAP reporter activity (RAW-Dual [2]; agonist: LPS (TLR4) 0.1 ug/mL): 4.28
- NF-kB SEAP reporter activity (RAW-Dual [2]; [6]): 2.93
- NF-kB SEAP reporter activity (RAW-Dual [2]; [7]): 0.803
- NF-kB SEAP reporter activity (RAW-Dual [2]; [8]): 1.62

Compound: Cc1cc2c(C(=O)NCC(C)c3ccccc3)c(O)c(O)cc2c(O)c1-c1c(C)cc2c(C(=O)NCC(C)c3ccccc3)c(O)c(O)cc2c1O (centres undefined)
- NF-kB SEAP reporter activity (RAW-Dual [1]; [4]): 1.84
- NF-kB SEAP reporter activity (RAW-Dual [1]; [5]): 2.27

Compound: N=C(N)Nc1nc(CSCCC(=N)NS(N)(=O)=O)cs1
- NF-kB SEAP reporter activity (RAW-Dual [1]; [4]): 0.918
- NF-kB SEAP reporter activity (RAW-Dual [1]; [5]): 1

Compound: N=C(N)Nc1nc(CSCCC(=N)NS(N)(=O)=O)cs1 (library stock concentration (final ~1000-fold dilution): 10 mM)
- NF-kB SEAP reporter activity (RAW-Dual [2]; agonist: LPS (TLR4) 0.1 ug/mL): 1.03
- NF-kB SEAP reporter activity (RAW-Dual [2]; [6]): 1.06
- NF-kB SEAP reporter activity (RAW-Dual [2]; [7]): 1.25
- NF-kB SEAP reporter activity (RAW-Dual [2]; [8]): 1.09

Compound: CN1CCCC1CCOC(C)(c1ccccc1)c1ccc(Cl)cc1.O=C(O)/C=C/C(=O)O (centres undefined) (library stock concentration (final ~1000-fold dilution): 10 mM)
- NF-kB SEAP reporter activity (RAW-Dual [2]; agonist: LPS (TLR4) 0.1 ug/mL): 1.32
- NF-kB SEAP reporter activity (RAW-Dual [2]; [6]): 0.754
- NF-kB SEAP reporter activity (RAW-Dual [2]; [7]): 0.873
- NF-kB SEAP reporter activity (RAW-Dual [2]; [8]): 0.64

Compound: CN1CCCC1CCOC(C)(c1ccccc1)c1ccc(Cl)cc1.O=C(O)/C=C/C(=O)O (centres undefined)
- NF-kB SEAP reporter activity (RAW-Dual [1]; [4]): 1.7
- NF-kB SEAP reporter activity (RAW-Dual [1]; [5]): 0.942

Compound: O=C(O)CCCN1CCC(OC(c2ccc(Cl)cc2)c2ccccn2)CC1.O=S(=O)(O)c1ccccc1 (centres undefined)
- NF-kB SEAP reporter activity (RAW-Dual [1]; [4]): 1.08
- NF-kB SEAP reporter activity (RAW-Dual [1]; [5]): 1.03

Compound: O=C(O)CCCN1CCC(OC(c2ccc(Cl)cc2)c2ccccn2)CC1.O=S(=O)(O)c1ccccc1 (centres undefined) (library stock concentration (final ~1000-fold dilution): 10 mM)
- NF-kB SEAP reporter activity (RAW-Dual [2]; agonist: LPS (TLR4) 0.1 ug/mL): 1.04
- NF-kB SEAP reporter activity (RAW-Dual [2]; [6]): 1.06
- NF-kB SEAP reporter activity (RAW-Dual [2]; [7]): 1.01
- NF-kB SEAP reporter activity (RAW-Dual [2]; [8]): 1.17

Compound: N#CC1CC2CC2N1C(=O)C(N)C12CC3CC(CC(O)(C3)C1)C2.O (centres undefined)
- NF-kB SEAP reporter activity (RAW-Dual [1]; [5]): 1.19

Compound: N#CC1CC2CC2N1C(=O)C(N)C12CC3CC(CC(O)(C3)C1)C2.O (centres undefined) (library stock concentration (final ~1000-fold dilution): 10 mM)
- NF-kB SEAP reporter activity (RAW-Dual [2]; agonist: LPS (TLR4) 0.1 ug/mL): 1.27
- NF-kB SEAP reporter activity (RAW-Dual [2]; [6]): 1.44
- NF-kB SEAP reporter activity (RAW-Dual [2]; [7]): 1.71
- NF-kB SEAP reporter activity (RAW-Dual [2]; [8]): 1.75

Compound: O.c1cnc2c(c1)ccc1cccnc12 (library stock concentration (final ~1000-fold dilution): 10 mM)
- NF-kB SEAP reporter activity (RAW-Dual [2]; agonist: LPS (TLR4) 0.1 ug/mL): 2.48
- NF-kB SEAP reporter activity (RAW-Dual [2]; [6]): 1.17
- NF-kB SEAP reporter activity (RAW-Dual [2]; [7]): 1.44
- NF-kB SEAP reporter activity (RAW-Dual [2]; [8]): 2.06

Compound: O=C(O)c1ccc(O)c2ncccc12
- NF-kB SEAP reporter activity (RAW-Dual [1]; [4]): 1.05
- NF-kB SEAP reporter activity (RAW-Dual [1]; [5]): 1.03

Compound: N#Cc1ncccn1
- NF-kB SEAP reporter activity (RAW-Dual [1]; library stock concentration (final ~1000-fold dilution): 2 mM, cytotoxicity flag (confluency mask): not cytotoxic, agonist: Imiquimod (TLR7) […]): 1
- NF-kB SEAP reporter activity (RAW-Dual [1]; library stock concentration (final ~1000-fold dilution): 2 mM, cytotoxicity flag (confluency mask): not cytotoxic, agonist: MPLA (TLR4) […]): 1

Compound: O.c1cnc2c(c1)ccc1cccnc12
- NF-kB SEAP reporter activity (RAW-Dual [1]; [4]): 2.78
- NF-kB SEAP reporter activity (RAW-Dual [1]; [5]): 2.1

Compound: N#Cc1ncccn1 (library stock concentration (final ~1000-fold dilution): 2 mM)
- NF-kB SEAP reporter activity (RAW-Dual [2]; agonist: LPS (TLR4) 0.1 ug/mL): 1.32
- NF-kB SEAP reporter activity (RAW-Dual [2]; [6]): 1.02
- NF-kB SEAP reporter activity (RAW-Dual [2]; [7]): 1.09
- NF-kB SEAP reporter activity (RAW-Dual [2]; [8]): 1.05

Compound: O=C(O)c1ccc(O)c2ncccc12 (library stock concentration (final ~1000-fold dilution): 10 mM)
- NF-kB SEAP reporter activity (RAW-Dual [2]; agonist: LPS (TLR4) 0.1 ug/mL): 1.21
- NF-kB SEAP reporter activity (RAW-Dual [2]; [6]): 1.04
- NF-kB SEAP reporter activity (RAW-Dual [2]; [7]): 0.998
- NF-kB SEAP reporter activity (RAW-Dual [2]; [8]): 1.4

Compound: CCn1cc(C(=O)O)c(=O)c2cc(F)c(N3CCN(C)CC3)cc21.CS(=O)(=O)O.O.O
- NF-kB SEAP reporter activity (RAW-Dual [1]; [4]): 0.752
- NF-kB SEAP reporter activity (RAW-Dual [1]; [5]): 0.814

Compound: CCn1cc(C(=O)O)c(=O)c2cc(F)c(N3CCN(C)CC3)cc21.CS(=O)(=O)O.O.O (library stock concentration (final ~1000-fold dilution): 10 mM)
- NF-kB SEAP reporter activity (RAW-Dual [2]; agonist: LPS (TLR4) 0.1 ug/mL): 1.38
- NF-kB SEAP reporter activity (RAW-Dual [2]; [6]): 0.867
- NF-kB SEAP reporter activity (RAW-Dual [2]; [7]): 1.01
- NF-kB SEAP reporter activity (RAW-Dual [2]; [8]): 1.01

Compound: Cl.Cl.OC(CN1CCN(c2cccc(Cl)c2)CC1)C(c1ccccc1)c1ccccc1 (centres undefined) (library stock concentration (final ~1000-fold dilution): 10 mM)
- NF-kB SEAP reporter activity (RAW-Dual [2]; agonist: LPS (TLR4) 0.1 ug/mL): 0.841
- NF-kB SEAP reporter activity (RAW-Dual [2]; [6]): 1.02
- NF-kB SEAP reporter activity (RAW-Dual [2]; [7]): 0.761
- NF-kB SEAP reporter activity (RAW-Dual [2]; [8]): 0.956

Compound: Cl.Cl.OC(CN1CCN(c2cccc(Cl)c2)CC1)C(c1ccccc1)c1ccccc1 (centres undefined)
- NF-kB SEAP reporter activity (RAW-Dual [1]; [4]): 1.33
- NF-kB SEAP reporter activity (RAW-Dual [1]; [5]): 1.04

Compound: CC(=O)OC1CC2CCC3C(CCC4(C)C3CC([N+]3(C)CCCCC3)C4OC(C)=O)C2(C)CC1N1CCCCC1 (centres undefined)
- NF-kB SEAP reporter activity (RAW-Dual [1]; [4]): 0.939
- NF-kB SEAP reporter activity (RAW-Dual [1]; [5]): 0.965

Compound: CC(=O)OC1CC2CCC3C(CCC4(C)C3CC([N+]3(C)CCCCC3)C4OC(C)=O)C2(C)CC1N1CCCCC1 (centres undefined) (library stock concentration (final ~1000-fold dilution): 10 mM)
- NF-kB SEAP reporter activity (RAW-Dual [2]; agonist: LPS (TLR4) 0.1 ug/mL): 1.04
- NF-kB SEAP reporter activity (RAW-Dual [2]; [6]): 1.02
- NF-kB SEAP reporter activity (RAW-Dual [2]; [7]): 0.945
- NF-kB SEAP reporter activity (RAW-Dual [2]; [8]): 1.01
